Compound activity as filed in PubChem.
ABCB6 inh 2 = human ABCB6 transporter inhibition; Q9NP58; K562-ABCB6 porphyrin accumulation, flow cytometry, 1 h; active compounds read low; fluorescence ratio to DMSO, % at 10 µM; 360,000 tested, 0.19% active; AID 602162;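 active = fluorescence ratio to DMSO below 75%, the collection mean minus 3 SD; inconclusive = too few cells collected in the well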;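 note: signal is porphyrin accumulated inside mitochondria; 100% equals median channel fluorescence of DMSO control wells; lower ratio means ABCB6 inhibition with less porphyrin fluorescence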
Exocytosis inh = blocks lytic granule exocytosis. TALL-104 LAMP-1 surface exposure, flow cytometry; cells stimulated with thapsigargin and PMA. 360,000 tested, 0.66% active. AID 651702. inhibition, % at 10 µM;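 active = inhibition above about 55%, limit read from the data; inconclusive = no clear call, values can overlap the other calls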
Myeloid diff MLP = myeloid differentiation induction. ER-HoxA9 myeloid progenitors, lysozyme-GFP differentiation, flow cytometry. 360,000 tested, 1% active. calls only at 10 µM;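 active = normalized GFP-positive differentiation at or above the plate's own cutoff, the solvent-only control mean plus 3 SD; inconclusive = no clear call, values can overlap the other calls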;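 note: cells exposed to compound for four days before flow analysis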
Myeloid diff = promotes myeloid progenitor differentiation; calls only; AID 651706; 2,300 tested, 2% active; ER-HoxA9 myeloid progenitors, GFP/Mac1 double-positive flow; shares compounds with Myeloid diff MLP;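 active = share of green or green-and-red cells above 9 and 9% in run 1 or 4 and 3% in run 2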
GFP autofluor = compound fluorescence in myeloid differentiation counter-screen; 2,300 tested, 7.4% active; ER-HoxA9 myeloid progenitors, no estrogen, GFP autofluorescence flow cytometry; vehicle wells 0%, positive control 100%; AID 651707; shares compounds with Myeloid diff MLP; fluorescence response, % (concentration not given with the values);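 active = over 5% cells positive for green fluorescent reporter, or over 2% positive for both it and APC stain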;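 note: range taken on the double positive population between DMSO and positive control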
* hit, by the source's call; i = inactive; ? = inconclusive; . = not tested or not shown; + = active, no number. Shown are actives, neighbours in structure and some others; about 1.8% of the full set was active somewhere.

SMILES	ABCB6 inh 2	Exocytosis inh	Myeloid diff MLP	Myeloid diff	GFP autofluor
OC(c1ccc(Cl)c(Cl)c1)c1ncc(-c2ccccc2Cl)[nH]1 (stereo unspecified)	111	-2	i	.	.
Cc1ccc(-n2nc3c(=O)n(CC(=O)NC4CCCCCC4)nc(C)c3c2C)cc1	97	-1	?	.	.
Cc1cn(C2CC(OC(=O)C(C)C)C(CO)O2)c(=O)[nH]c1=O (stereo unspecified)	102	7	i	.	.
CN1CCN(C(=O)C2=C[C@@H](c3ccccc3)C[C@@H](OCCCCO)O2)CC1	89	-13	i	.	.
CO[C@@]12[C@@H]3N[C@@H]3CN1C1=C(C(=O)C(N)=C(C)C1=O)[C@@H]2COC(N)=O	96	-6	.	.	.
Cc1nc(C(F)(F)F)nc(Nc2ccc(Br)cc2)c1C#N	95	0	i	.	.
CNc1ccccc1C(C)(C)c1cc(-c2cccc(Br)c2)no1	i	-7	+	i	81*
CSc1ccccc1NC(=O)CN(C)C(=O)Cc1c[nH]c2ccccc12	101	7	.	.	.
c1ccc(C2=Nc3ccccc3OC2)cc1	91	-2	i	i	0
O=C1NC[C@@H](CCCCN2C[C@H](Cc3ccc(O)cc3)N(CC3CCCCC3)C(=O)C2=O)N(CC2CCCCC2)C1=O	97	3	i	.	.
CCOC(=O)c1[nH]c2ccccc2c1NC(=O)c1ccc(Br)o1	96	-3	+	i	0
CCOC(=O)c1ccccc1NC(=O)Cn1c(=O)n(Cc2ccccc2)c(=O)c2c(C)c(C)sc21	98	-3	i	.	.
N#CCCSc1nc(N2CCOCC2)c2c(c1C#N)CCCC2	92	-2	i	i	0
Cc1ccccc1C(=O)/C(C#N)=N/Nc1c(C)n(C)n(-c2ccccc2)c1=O	101	1	i	.	.
COCc1nnc(SCC(=O)NCc2ccccc2)n1-c1ccccc1	98	-1	i	.	.
COc1ccccc1CC1(C)NC(=O)N(CC(=O)N2CCc3ccccc3C2)C1=O (stereo unspecified)	99	-5	i	i	0
Cc1ccc(-n2nnnc2Sc2nc([N+](=O)[O-])nn2C)cc1	91	3	+	i	0
COc1cc(OC)cc(C(=O)N[C@H](C(=O)OCC(=O)N2CCN(S(=O)(=O)c3ccc(C)cc3)CC2)C(C)C)c1	100	-6	i	.	.
CCOc1cc(C)c(S(=O)(=O)Nc2ccc(Cl)cn2)cc1C	93	-5	i	i	0
O=C(O)CC(C(=O)O)N1C(=O)/C(=C/c2ccc(-c3nc4ccccc4s3)o2)SC1=S (stereo unspecified)	111	3	i	.	.
c1ccc(-n2cc(CN3CCCC3)c(-c3ccc4c(c3)OCO4)n2)cc1	96	-2	i	.	.
CCOc1ccc(S(=O)(=O)Nc2ccc(Cl)cn2)c(C)c1C	96	12	i	.	.
COc1ccc(C(=O)Nc2ccccc2C(=O)NCc2ccco2)cc1OC	91	-1	i	.	.
C=CC1=CCN(S(=O)C(C)(C)C)[C@H]1CCO (stereo partly specified)	99	1	i	.	.
O=c1[nH][nH]c2c1[C@H](CCc1cccc(Cl)c1)O[C@H](C1CCCC1)C2	102	6	i	.	.
SMILES	ABCB6 inh 2	Exocytosis inh	Myeloid diff MLP	Myeloid diff	GFP autofluor
COCCN(C(=O)CSc1n[nH]c(-c2ccc(OC)cc2)n1)c1c(N)n(Cc2ccccc2)c(=O)[nH]c1=O	122	-6	+	i	0
COc1ccc(N/C=C(\C=C\C#N)S(=O)(=O)c2ccccc2)cc1	96	8	i	.	.
N#Cc1c(C(F)(F)F)cc(-c2ccccc2)nc1SCC(=O)Nc1sc2c(c1C#N)CCC2	112	-2	i	i	0
Cc1[nH]c2ccccc2c1C(=O)COC(=O)c1ccc([N+](=O)[O-])s1	103	1	i	i	1
Cc1ccccc1NC(=S)Nc1ccccn1	108	-8	i	i	1
CC1=Nc2nc(N3CCCCC3)c(C#N)c3c4c(nc(c23)N1)N(c1ccc(C(C)C)cc1)C(=O)C4	99	0	+	i	0
Clc1ccc(C2Nc3cccc4cccc(c34)N2)cc1	103	16	i	.	.
CN(C)C(=O)CNc1ccn2nc(-c3cccc(Cl)c3)cc2n1	88	1	i	.	.
CCCCn1c(N)c(N(CC(C)C)C(=O)CCN2C(=O)C3CC=CCC3C2=O)c(=O)[nH]c1=O (stereo unspecified)	101	-1	i	.	.
COc1ccccc1NC(=O)CCCc1nnc2n(C)c(=O)c3sccc3n12	99	2	i	.	.
CCOc1ccc(Cc2noc3c2C(=O)CC(C)(C)C3)cc1OCC	104	-2	?	.	.
CC(=O)c1c(C)[nH]c(C(=O)NNC(=O)COc2cc(C)ccc2C(C)C)c1C	101	-2	i	i	0
COc1ccccc1C1(CCNS(=O)(=O)c2ccc(C)cc2)CCOC(C(C)C)C1 (stereo unspecified)	99	4	+	i	0
C#CCOC(=O)CCCC(=O)NCCCCCCCC	98	6	i	.	.
CC(C)(C)OC(=O)NCCc1nnc(SCc2ccccc2Cl)o1	97	3	i	i	0
O=C(CCn1c(=O)sc2ccccc21)NC1CCCCC1	92	0	i	.	.
COc1ccc([N+](=O)[O-])cc1NCc1ccccc1C	96	1	i	.	.
C/C(CC(=O)Nc1cc(C)ccn1)=N\NC(=O)c1cccc(C)c1O	92	-10	.	.	.
CCn1cc(C(=O)NN)c(=O)c2cc(F)c(NC3CCCCC3)cc21	105	-4	i	i	1
Cc1ccc(C)c(S(=O)(=O)/N=C2\C=C(NS(=O)(=O)c3ccccc3)C(=O)c3ccccc32)c1	99	30	i	.	.
O=C(CSc1nnc(-c2ccccc2Br)o1)N1CCN(C(=O)c2ccco2)CC1	101	-2	i	i	0
Cn1c(=O)oc2cc(NC(=O)CCl)ccc21	100	9	i	i	0
CN[C@H]1C[C@H]2c3[nH]c4ccc(-c5cccc(C)c5)cc4c3CCN2C[C@H]1[C@H](C)O	99	0	i	.	.
CCCn1c2c(c(=N)c3c1CCC3)CCC2	102	-5	i	.	.
C=CC[n+]1cccc(-c2cc3ccc(C)cc3[nH]2)c1	97	2	i	i	0
SMILES	ABCB6 inh 2	Exocytosis inh	Myeloid diff MLP	Myeloid diff	GFP autofluor
N#CC1=C(S)N(c2ccccc2)C(c2ccc(-c3cc(Cl)ccc3Cl)o2)NC1=O (stereo unspecified)	110	6	i	i	0
CCOC(=O)N1CCN(C(=O)c2ccc(Cn3c(=S)[nH]c4cc5c(cc4c3=O)OCO5)cc2)CC1	101	2	i	.	.
O=C(NCc1cccc(Cl)c1)C1Cc2c(-c3ccc(Cl)cc3)ccnc2O1 (stereo unspecified)	99	-3	i	.	.
COc1cc(NC(=O)CCc2c(C)noc2C)c(C(=O)O)cc1OC	104	2	i	.	.
CCOC(=O)c1nc(-c2ccccc2)oc1N1CCOCC1	95	-4	i	.	.
CCN1C(=O)C(O)(C2COC(C)(C)CC2=O)c2cc(Br)ccc21 (stereo unspecified)	100	-2	i	i	12*
CCOC(=O)c1c(-c2ccc(OC)cc2)csc1NC(=O)COc1ccc2c(C)cc(=O)oc2c1	96	-1	i	.	.
COc1ccccc1C(=O)NC(=O)COC(=O)c1cccc(NC(C)=O)c1	98	-5	i	.	.
